YopH inh – YopH (Yersinia) phosphatase inhibition | fluorescence Ex485/Em525 | inhibition, % (test concentration not listed) | 140,000 tested, 0.16% active; in the data active = inhibition above about 50%
RmlC RmlD mix – mixture blocks RmlC and RmlD coupled enzyme activity; RmlC/RmlD coupled enzyme inhibition, 384-well mixture HTS; AID 1532; 110,000 tested, 0.39% active; inhibition, % at 5.5 µM; in the data active = inhibition above about 30%, passing the limit was not always enough
RmlCD artifact – RmlC/RmlD fluorescence artifact, counter-screen; shares compounds with RmlC RmlD mix; RmlC/RmlD assay fluorescence artifact counter-screen; calls only; 360 tested, 96% active; call rule not given here;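 note: compound alone with no enzyme and no substrates present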
Starred values were filed as active, the others as inactive; i = inactive; nt = not tested or not shown; + = active, no number. Only some compounds are listed: those with a hit (about 0.44% of all), similar ones and a draw of the others.

SMILES | YopH inh | RmlC RmlD mix | RmlCD artifact
CCc1cc(=O)oc2cc(C)c(CN3CCCCC3)c(O)c12 | -42 | 10 | nt
COc1ccc(-c2cc(C(F)(F)F)c(C#N)c(SCC(=O)Nc3nc(C)co3)n2)cc1 | -6 | + | +
COc1ccc(/C=N\NC(=O)C2C(=O)NCC2c2ccccc2)cc1O (centres undefined) | -22 | -5 | nt
CCc1cc2c(=O)c(Oc3ccccc3F)c(C)oc2c(CN(C)C)c1O | 5 | 72* | +
O=C(O)c1ccc(-c2nc3ccccc3[nH]2)cc1 | -27 | nt | i
CC(O)Cc1cn([C@@H](CCCCNC(=O)OC(C)(C)C)C(=O)N2CCN(C(=O)OC(C)(C)C)CC2)nn1 (some centres undefined) | nt | -11 | nt
CC[C@@H](NS(=O)(=O)c1ccc(C)cc1)C(=O)Oc1ccc2c3c(c(=O)oc2c1)CCC3 | 2 | nt | +
COc1cc(NC(=O)COC(=O)c2nc3nc(C)cc(C)n3n2)cc(OC)c1 | -36 | 8 | nt
O=C(Nc1cccnc1)c1ccccc1O | -18 | -8 | nt
O=C(c1ccc([N+](=O)[O-])cc1)n1nc(-c2ccccc2)nc1NCc1ccc(F)cc1 | -29 | nt | nt
COCCn1c(-c2ccc(-c3ccccc3Cl)o2)nc2c1c(=O)[nH]c(=O)n2CC(C)C | -32 | 144* | +
CN(C)CCC[C@@]1(c2ccc(F)cc2)OCc2cc(C#N)ccc21 | nt | -4 | nt
O=C(N/N=C/c1ccc(F)c(F)c1)c1cc2c(s1)-c1ccccc1CC2 | -31 | -111 | nt
Cc1cc2cc(CN(Cc3ccc4c(c3)OCO4)C(=O)c3ccco3)c(=O)[nH]c2cc1C | -9 | 12 | nt
CCCCNC(=S)Nc1ccc(-c2nc3ccc(C)cc3s2)cc1 | -12 | nt | nt
N#Cc1c(C(F)(F)F)cc(C2CC2)[nH]c1=O | -17 | 40* | +
CCOC(=O)c1ccc(OC(=O)CCCCCN=C(N)N)cc1 | nt | -8 | nt
NC(=O)c1ccccc1N | nt | 19 | nt
CCCc1cc(=O)oc2c(CN3CCCC3)c(O)ccc12 | -29 | 99* | +
CCOC(=O)c1c(N2C(=O)Nc3cc(Cl)c(Cl)cc3N2O)sc2c1CCCCC2 | 26 | -5 | nt
Nc1c(C(=O)NCCN2CCOCC2)c2nc3ccccc3nc2n1Cc1ccco1 | -3 | 37* | +
C=C(CO)C1Cc2cc(C(C)=O)ccc2O1 (centres undefined) | nt | 9 | nt
CC(C)OCCCn1c(=NC(=O)c2ccncc2)c(C#N)cc2c(=O)n3ccccc3nc21 | -49 | 115* | +
CCCOc1nc2c(c(=O)n(C)c(=O)n2C)n1Cc1cccc2ccccc12 | -40 | -14 | nt
c1ccc(-c2ccc3c(c2)c2c4n3CCN=C4CCC2)cc1 | 22 | 38 | nt
SMILES | YopH inh | RmlC RmlD mix | RmlCD artifact
COC(=O)c1cc2c(=O)n3ccccc3nc2n(Cc2cccnc2)c1=N | -6 | 14 | nt
COc1ccccc1OC(=O)c1cc(Cl)nc2ccccc12 | -45 | 10 | nt
O=C(Nc1ccccc1N1CCOCC1)c1cc(-c2ccco2)nc2ccccc12 | -6 | nt | nt
Cc1sc(NC(=S)NC(=O)C2CCCCC2)c(C(N)=O)c1C | -27 | nt | nt
Cc1ccccc1-c1c(C)oc2cc(O)ccc2c1=O | -36 | 38* | +
O=C(COC(=O)C1CCN(S(=O)(=O)c2ccc3c(c2)OCCO3)CC1)Nc1cccc2ccccc12 | -30 | nt | nt
N#Cc1cc2c(nc1SCC(=O)N1CCOCC1)CCCCC2 | -6 | -12 | nt
Nc1ccc(-c2nc3ccccc3[nH]2)cc1 | -30 | 19 | nt
Cc1c(Cc2ccccc2)c(=O)oc2c(CN(C)C)c(O)c(Cl)cc12 | -17 | 145* | +
CCCCn1c(=O)[nH]c(=O)c2c1nc(-c1ccc(-c3ccccc3Br)o1)n2CCOC | -23 | -82 | nt
C#CCn1cc(C=C2C(=O)c3ccccc3C2=O)c2ccccc21 | 51* | nt | nt
COc1ccc(-c2nc(C#N)c(N3CCC(C(N)=O)CC3)o2)cc1 | 90* | 50* | +
COc1ccc(C)cc1NC(=O)c1cnc2scc(C)n2c1=O | 23 | 47* | +
COC(=O)c1sccc1NC(=O)CSc1ccccc1NS(=O)(=O)c1ccc(Br)cc1 | -7 | -200 | nt
COc1ccc(-c2nnc(-c3cc4ccccc4oc3=O)o2)cc1 | -32 | -2 | nt
COc1ccccc1-c1c(C)oc2c(CN3CCN(C)CC3)c(O)ccc2c1=O | -36 | 43* | +
Cc1ccc(NC(=O)c2ccnc(C(C)(C)C)c2)cc1 | 68* | 4 | nt
CC(C)CC(C(=O)Oc1ccc2c3c(c(=O)oc2c1)CCC3)N1C(=O)c2ccccc2C1=O (centres undefined) | -8 | nt | +
CCOc1ccc(C(=O)N/N=C/c2cc(Cl)ccc2[N+](=O)[O-])cc1 | -35 | nt | nt
Cn1c(/C=N/c2nc3ccccc3[nH]2)nc2ccccc21 | -10 | 12 | nt
COc1ccc2c(c1)c1ncn(CCCN3CCOCC3)c(=O)c1n2C | -5 | 106* | +
O=C1Nc2ccccc2C(O)(C(=O)NCc2ccc3c(c2)OCO3)N1c1ccc(Cl)c(Cl)c1 (centres undefined) | -16 | 9 | nt
COc1cc(/C=C2/C(=N)N3C=CSC3=NC2=O)ccc1OCCCOc1ccccc1C | -10 | 13 | nt
Cc1csc(Sc2ccc([N+](=O)[O-])cc2C(=O)OCC(=O)NC2CCCC(C)C2C)n1 (centres undefined) | -34 | -6 | nt
CCOC(=O)c1sc(Nc2nc3c(OC)cccc3s2)nc1C | -38 | 79* | +
SMILES | YopH inh | RmlC RmlD mix | RmlCD artifact
COc1ccccc1C(C)NCC(=O)Nc1ccccc1C(F)(F)F (centres undefined) | -20 | nt | nt
CCCCn1c(=O)[nH]c(=O)c2c1nc(-c1ccc(C#N)cc1)n2C1CCCC1 | -34 | nt | nt
CN1CCN(CCCNC(=O)c2ccc3c(c2)N(Cc2ccccc2)CCS3)CC1 | -36 | 38* | +
CC(C(=O)NCc1ccc2c(c1)OCO2)N1c2cccc3cccc(c23)S1(=O)=O (centres undefined) | -32 | 0 | nt
CC(C)Cn1c(-c2ccc(C#N)cc2)nc2c1c(=O)[nH]c(=O)n2CC(C)C | -17 | 32* | +
COc1ccc(-c2cc(C(F)(F)F)n3ncc(C(=O)NCC4CCCO4)c3n2)cc1 (centres undefined) | -23 | 36* | +
CC(=O)Nc1nonc1-c1nc2ccccc2n1CCC(C)C | -39 | nt | nt
COCCNC(=O)c1c(N)n(Cc2ccco2)c2nc3ccccc3nc12 | -11 | 19 | nt
CCN(CC)Cc1c(O)c(Cl)cc2c(C)c(C)c(=O)oc12 | -17 | 68* | +
N#Cc1cc2c(nc1SCC(=O)Nc1nccs1)CCCCC2 | -5 | 34 | nt
Cc1oc2cc(O)ccc2c(=O)c1N1C(=O)c2ccccc2C1=O | -4 | 4 | nt
Cc1cc(C)c(S(=O)(=O)ON2C(=O)c3ccccc3C2=O)cc1C | -30 | 146* | +
CC(=O)Nc1c(OC(C)=O)ccc2c(C)cc(=O)oc12 | -43 | + | +
COc1ccc(CNC(=O)c2cnccn2)cc1 | 12 | 6 | nt
COC(=O)C1=C(SC)N(c2ccccc2)C(c2ccccc2)CC1=O (centres undefined) | -6 | nt | nt
Cc1cc(NCCN2CCOCC2)n2c(nc3ccccc32)c1C#N | -83 | 20 | nt
CC(C)(C)c1cc(C(=O)Nc2ccccc2)ccn1 | -39 | -21 | nt
COc1ccc(-c2c(C)oc3c(CN4CCN(CCO)CC4)c(O)ccc3c2=O)cc1OC | -20 | nt | nt
O=C(c1ccc(F)cc1)n1c(NCc2ccccc2)n[nH]c1=S | nt | nt | i
Cc1c(Br)c(=O)oc2c(Br)c(O)c(O)cc12 | -7 | nt | nt
O=C(/C=C/c1ccccc1)N1CCN(CCN2C(=O)c3cccc4cccc(c34)C2=O)CC1 | -26 | nt | nt
COC(=O)Cc1c(C)c2ccc(OCC(=O)N(C)C)cc2oc1=O | -26 | 31* | +
CNC(=O)c1cc2c(s1)-c1ccccc1CC2 | nt | nt | +
C/C=C(/C)C(=O)Nc1cccc(C2=NOC3(C2)C[C@@H](C(N)=O)N(C(=O)CCCCC)C3)c1 (some centres undefined) | nt | 8 | nt
O=C(CSCc1cccc(Br)c1)N/N=C/c1ccc2c(c1)OCO2 | -12 | -12 | nt

Assay outcomes: PubChem BioAssay, several laboratories
